The target in one assay is Albumin (Bos taurus) (UniProt P02769). The assay is described as follows: bovine serum albumin binders on microarray, profiling panel, artefact control for SMM control protein annotation, biochemical, small-molecule microarray, Alexa647 label, 635/667 nm fluorescence (AID 1118).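 Further: score merges 667 nm emission intensity and signal-to-noise per printed compound spot.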 Conditions: BSA-A647 binding, fluorescence 635 nm, higher = more signal.
Assay [1] in a line: small-molecule microarray binders of probe aXIP, primary screen, biochemical, NeuroSMM set, 635/667 nm fluorescence (AID 1119).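 Further: probe is the protein aXip251-270 applied at 1 µg/mL to compound-printed slides; binding of probe to printed compounds measured as 667 nm fluorescence plus signal to noise.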 Conditions: higher = more signal, called active from +8 up or from −8 down.
Assay [2] is described as follows: small-molecule binders of probe aNOTCH3, primary screen, biochemical, small-molecule microarray, 635/667 nm fluorescence (AID 1120).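 Further: probe is a biotin-tagged antibody raised against NOTCH3 rather than NOTCH3 protein; score merges spot fluorescence near 667 nm with spot signal to noise.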 Conditions: higher = more signal.
Assay [3] in a line: small-molecule binders of probe aNOTCH2, primary screen, biochemical, small-molecule microarray, 635/667 nm fluorescence (AID 1121).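 Further: score merges feature fluorescence read at 667 nm with its signal to noise.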 To be noted: higher = more signal.
Assay [4] concerns the target Carbonic anhydrase 2 (Homo sapiens) (UniProt P00918). Put plainly: CAII small-molecule binders, profiling panel, biochemical, small-molecule microarray, Alexa647-labelled CAII (AID 1122). Conditions: CAII-A647 binding fluorescence, higher = more signal.
Assay [5] can be described thus: COS7 lysate on small-molecule microarray, probe aHis, 635 nm (AID 1123).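 Further: z-score combines 667nm fluorescence intensity with signal-to-noise per printed compound spot.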 To be noted: COS7 cell lysate, fluorescence, higher = more signal.
Assay [6] is described as follows: compound binding in COS7 lysate, probe aLAP1, primary screen, cell lysate, small-molecule microarray (AID 1124).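 Further: lysate comes from COS7 cells expressing LAP1 and is applied at 0.3 µg/mL; score merges spot fluorescence near 667 nm with signal-to-noise over triplicate slides.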 To be noted: probe aLAP1, fluorescence, higher = more signal.
The subject of another assay is Sam68 (KHDRBS1). The assay is described as follows: Sam68 small-molecule binders, primary screen, biochemical, small-molecule microarray, 635 nm fluorescence (AID 1125).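 Further: score merges 667 nm channel intensity with signal to noise over triplicate slides.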 Conditions: small-molecule microarray binding, higher = more signal.
The subject of assay [7] is Chordin-like protein 2 (CHRDL2). The assay is described as follows: CHRDL2 small-molecule binders, primary screen, biochemical, small-molecule microarray, 635 nm fluorescence (AID 1126).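 Further: printed compound slides probed with Chrdl2 protein at 4 µg/mL for 1 h at 4 C; score merges 667 nm emission intensity with signal to noise over three replicate slides.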 Conditions: small-molecule microarray binding, fluorescence 635 nm; higher = more signal.
Assay [8] deals with Concanavalin-A (Canavalia ensiformis) (UniProt P02866). Put plainly: ConA small-molecule binders, primary screen, artefact control for SMM control protein annotation, biochemical, small-molecule microarray, Alexa647 label, 635 nm (AID 1127).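 Further: z combines 667 nm emission intensity with signal-to-noise across three replicate slides.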 To be noted: ConA-A647 binding fluorescence, higher = more signal.
Assay [9] can be described thus: anti-His antibody binders, primary screen, artefact control for SMM control protein annotation, biochemical, small-molecule microarray, 635 nm fluorescence (AID 1128).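 Further: score merges feature fluorescence with signal-to-noise for each printed compound spot.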 Conditions: anti-His Alexa647 antibody binding, higher = more signal.
Assay [10] concerns Human papillomavirus type 1a E7 protein (residues 1-88). Put plainly: HPV1a E7 small-molecule binders, primary screen, biochemical, small-molecule microarray, residues 1-88, 635 nm (AID 1129). Conditions: small-molecule microarray binding, fluorescence 635 nm; higher = more signal.
Assay [11] has as its target Focal adhesion kinase 1 (Homo sapiens) (UniProt Q05397). The assay is described as follows: small-molecule microarray binders of FAK, primary screen, biochemical, 635/667 nm fluorescence, BSA, DTT (AID 1130).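 Further: composite of spot emission at 667 nm and signal to noise over triplicate slides.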 Conditions: PTK2 binding, 635 nm fluorescence, higher = more signal.
The test system of assay [12] is Fibrinogen (Alexa647-labelled). Put plainly: fibrinogen binders on compound microarrays, profiling panel, artefact control for SMM control-protein annotation, biochemical, small-molecule microarray, 635/667 nm fluorescence (AID 1131).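 Further: z-score merges 667 nm fluorescence with per-spot signal-to-noise over triplicate slides.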 To be noted: fibrinogen-A647 binding fluorescence, higher = more signal.
In assay [13] the target is Follistatin (Homo sapiens) (UniProt P19883). Put plainly: follistatin binders on small-molecule microarrays, primary screen, biochemical, small-molecule microarray, 635/667 nm fluorescence (AID 1132). Conditions: FST binding, 635 nm fluorescence, higher = more signal.
Assay [14] deals with Fibroblast growth factor 2 (Homo sapiens) (UniProt P09038). Put plainly: FGF2 binders on small-molecule microarrays, primary screen, biochemical, small-molecule microarray, 635/667 nm fluorescence (AID 1133). To be noted: small-molecule microarray binding, FGF2, fluorescence 635/667; higher = more signal.
Assay [15] in a line: mitochondrial membrane potential change in A549 cells, profiling panel, cell-based, JC-1 fluorescence, basal, 24 h, 100 nL (AID 1138).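 Further: A549 lung adenocarcinoma cells under basal conditions with no added stimulus; test concentration not given here.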 To be noted: higher = more signal.
A further assay has as its system Lefty1. The assay is described as follows: Lefty1 binders on small-molecule microarrays, primary screen, biochemical, small-molecule microarray, 635/667 nm fluorescence (AID 1139). Conditions: small-molecule microarray binding, fluorescence 635/667; higher = more signal.
Assay [16] deals with wheat germ agglutinin (Triticum aestivum), Alexa647-labelled. The assay is described as follows: wheat germ agglutinin binders on compound microarrays, profiling panel, artefact control for SMM control-protein annotation, biochemical, small-molecule microarray, 635/667 nm fluorescence (AID 1140).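 Further: score merges 667 nm feature emission with signal to noise over triplicate slides.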 To be noted: WGA-A647 binding, 635 nm fluorescence, higher = more signal.
In assay [17] the target is Luciferin 4-monooxygenase (Photinus pyralis) (UniProt P08659). Put plainly: firefly luciferase enzyme inhibitors, primary screen, biochemical, luminescence, purified enzyme, 2006 set (AID 1141).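 Further: cell-free assay with purified firefly luciferase at 100 ng per well in PBS; test concentration not given here.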 To be noted: SteadyGlo luminescence, 30 min, higher = more signal, called active from +8 up or from −8 down.

Active and inactive are the calls of the source.

Sequence of Luciferin 4-monooxygenase (Photinus pyralis) (P08659 whole entry, looked up): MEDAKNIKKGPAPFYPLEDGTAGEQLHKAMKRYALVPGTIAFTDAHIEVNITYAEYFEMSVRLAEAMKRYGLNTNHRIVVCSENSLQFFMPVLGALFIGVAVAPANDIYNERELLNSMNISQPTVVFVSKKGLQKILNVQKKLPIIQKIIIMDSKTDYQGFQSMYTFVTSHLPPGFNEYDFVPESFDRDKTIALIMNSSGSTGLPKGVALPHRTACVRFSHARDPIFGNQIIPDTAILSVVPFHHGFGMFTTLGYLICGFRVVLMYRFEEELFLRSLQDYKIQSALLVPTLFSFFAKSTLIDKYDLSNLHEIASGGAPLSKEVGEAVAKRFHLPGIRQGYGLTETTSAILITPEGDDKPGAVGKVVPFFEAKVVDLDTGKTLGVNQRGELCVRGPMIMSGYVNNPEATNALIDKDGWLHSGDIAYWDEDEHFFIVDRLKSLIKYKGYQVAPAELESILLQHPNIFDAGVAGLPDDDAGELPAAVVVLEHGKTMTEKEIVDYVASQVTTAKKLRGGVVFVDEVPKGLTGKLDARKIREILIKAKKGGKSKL
Sequence of Albumin (Bos taurus) (P02769 whole entry, looked up): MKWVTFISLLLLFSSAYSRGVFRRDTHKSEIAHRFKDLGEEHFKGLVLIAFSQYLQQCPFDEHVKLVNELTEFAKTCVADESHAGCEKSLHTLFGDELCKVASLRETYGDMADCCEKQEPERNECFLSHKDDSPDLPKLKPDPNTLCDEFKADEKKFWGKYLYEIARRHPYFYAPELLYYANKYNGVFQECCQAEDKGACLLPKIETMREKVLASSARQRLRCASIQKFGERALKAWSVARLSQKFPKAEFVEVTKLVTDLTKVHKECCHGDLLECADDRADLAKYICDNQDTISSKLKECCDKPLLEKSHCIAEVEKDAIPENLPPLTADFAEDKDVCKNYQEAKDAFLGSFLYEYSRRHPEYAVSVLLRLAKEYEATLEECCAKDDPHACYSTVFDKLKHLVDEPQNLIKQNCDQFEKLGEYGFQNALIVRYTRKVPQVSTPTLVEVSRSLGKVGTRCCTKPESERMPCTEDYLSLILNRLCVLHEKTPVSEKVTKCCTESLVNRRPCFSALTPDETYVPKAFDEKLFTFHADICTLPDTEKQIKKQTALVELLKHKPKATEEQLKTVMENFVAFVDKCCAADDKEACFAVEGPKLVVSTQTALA
Sequence of Follistatin (Homo sapiens) (P19883 whole entry, looked up): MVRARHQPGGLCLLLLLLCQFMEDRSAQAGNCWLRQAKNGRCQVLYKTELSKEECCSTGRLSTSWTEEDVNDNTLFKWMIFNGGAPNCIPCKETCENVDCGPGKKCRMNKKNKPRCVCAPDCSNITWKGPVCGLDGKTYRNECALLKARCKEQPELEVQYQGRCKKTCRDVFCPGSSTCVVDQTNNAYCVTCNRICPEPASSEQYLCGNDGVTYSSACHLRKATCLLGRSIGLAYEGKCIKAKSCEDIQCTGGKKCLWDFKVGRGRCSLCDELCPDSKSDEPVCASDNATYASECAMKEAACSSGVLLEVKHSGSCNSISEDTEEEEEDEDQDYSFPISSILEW
Sequence of Focal adhesion kinase 1 (Homo sapiens) (Q05397 whole entry, looked up): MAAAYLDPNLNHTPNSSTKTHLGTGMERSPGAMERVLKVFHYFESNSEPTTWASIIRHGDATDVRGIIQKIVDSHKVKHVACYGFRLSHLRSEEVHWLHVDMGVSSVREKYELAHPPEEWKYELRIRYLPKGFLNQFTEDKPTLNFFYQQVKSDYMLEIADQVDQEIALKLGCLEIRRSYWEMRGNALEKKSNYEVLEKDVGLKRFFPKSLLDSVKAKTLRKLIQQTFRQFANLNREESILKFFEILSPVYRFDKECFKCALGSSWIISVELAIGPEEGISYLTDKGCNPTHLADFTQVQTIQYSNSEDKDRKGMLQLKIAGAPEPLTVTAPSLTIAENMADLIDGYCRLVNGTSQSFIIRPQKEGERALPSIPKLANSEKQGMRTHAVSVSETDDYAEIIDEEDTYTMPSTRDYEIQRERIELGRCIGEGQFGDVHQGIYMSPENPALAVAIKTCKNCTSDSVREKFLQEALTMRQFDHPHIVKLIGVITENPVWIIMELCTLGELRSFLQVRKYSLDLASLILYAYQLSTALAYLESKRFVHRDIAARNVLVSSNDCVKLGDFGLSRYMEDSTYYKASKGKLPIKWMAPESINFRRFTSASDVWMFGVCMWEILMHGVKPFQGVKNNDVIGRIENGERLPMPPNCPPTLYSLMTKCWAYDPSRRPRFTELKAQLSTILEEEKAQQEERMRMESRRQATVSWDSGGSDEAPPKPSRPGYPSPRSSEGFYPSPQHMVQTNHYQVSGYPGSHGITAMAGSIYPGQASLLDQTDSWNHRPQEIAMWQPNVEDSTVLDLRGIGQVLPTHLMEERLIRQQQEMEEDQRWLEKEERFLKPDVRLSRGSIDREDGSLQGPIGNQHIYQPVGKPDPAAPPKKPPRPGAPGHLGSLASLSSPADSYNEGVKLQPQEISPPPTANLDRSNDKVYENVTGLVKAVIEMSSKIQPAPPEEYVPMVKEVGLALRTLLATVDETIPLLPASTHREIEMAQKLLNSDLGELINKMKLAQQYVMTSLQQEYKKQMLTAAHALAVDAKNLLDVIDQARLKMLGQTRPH
Sequence of Concanavalin-A (Canavalia ensiformis) (P02866 whole entry, looked up): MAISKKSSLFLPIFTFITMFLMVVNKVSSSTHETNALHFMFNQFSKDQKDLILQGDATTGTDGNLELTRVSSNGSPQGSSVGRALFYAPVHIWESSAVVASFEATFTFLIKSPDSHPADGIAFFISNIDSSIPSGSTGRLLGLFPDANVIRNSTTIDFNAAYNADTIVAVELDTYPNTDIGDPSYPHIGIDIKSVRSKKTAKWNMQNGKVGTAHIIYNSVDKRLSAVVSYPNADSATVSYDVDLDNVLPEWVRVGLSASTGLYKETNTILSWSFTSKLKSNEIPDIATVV
Sequence of Fibroblast growth factor 2 (Homo sapiens) (P09038 whole entry, looked up): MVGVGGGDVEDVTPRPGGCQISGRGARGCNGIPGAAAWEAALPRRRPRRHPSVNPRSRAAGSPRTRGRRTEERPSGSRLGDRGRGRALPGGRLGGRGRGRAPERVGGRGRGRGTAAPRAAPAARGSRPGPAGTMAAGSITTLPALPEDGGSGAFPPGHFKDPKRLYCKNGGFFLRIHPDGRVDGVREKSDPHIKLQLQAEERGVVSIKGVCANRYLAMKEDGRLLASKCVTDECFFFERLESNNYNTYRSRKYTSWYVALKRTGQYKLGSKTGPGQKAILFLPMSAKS

`C[C@@]1([C@@H](NC(=O)c2ccc(-c3ccccc3)cc2)c2ccc(Cl)cc2)C[C@H]1C1CCCCC1`: the composite z-score with Albumin (Bos taurus) is 0.688; in [2], 0.305; in [3], -0.0527; in assay [4], 0.302; in [5], 2.21; in [6] it was 0.0789. The composite z-score is 1.29 in the assay on Sam68 (KHDRBS1); -0.564 in assay [7]; 1.01 in [8]; 2.1 in [9]; 1.15 in [10]; 0.473 in [11]. For the same compound, the composite z-score in assay [12] is 0.869; in assay [13], 0.663; in [14], -0.246; in the assay on Lefty1, 0.112; in assay [16], 0.695. Besides, in assay [1], the composite Z-score was -0.286 (inactive). For the same compound, the z-score is 0.532 in assay [15] and 0.321 (inactive) in [17].
Consider `CCOC(=O)C1=C[C@@H](C(C)(C)C)N(S(=O)(=O)c2ccc(C)cc2)[C@H]1c1ccc(F)cc1`, for which the composite z-score with Albumin (Bos taurus) is 0.316; in assay [2], 0.169; in assay [3] it was -0.0254; in [4] it was 0.287; in [5] it was 1.61; in [6], 0.397. Further, the composite z-score is 1.29 with Sam68 (KHDRBS1); 0.16 in assay [7]; 0.819 in [8]; 0.416 in assay [9]; 1.21 in assay [10]; -0.225 in [11]. Moreover, the composite z-score stood at 0.939 in [12]; 1.05 in assay [13]; 0.553 in assay [14]; 0.96 with Lefty1; 0.723 in assay [16]. Also, the composite Z-score in assay [1] is -0.171 (inactive). The z-score in assay [15] was 3.65; in [17], 1.53 (inactive).
As for `C=CCN1C(=O)[C@@]2(Cc3ccccc31)N=C(c1ccc(OCCCO)cc1)O[C@H]2c1ccccc1`, the composite z-score was -0.519 in the assay with Albumin (Bos taurus); 0.307 in assay [2]; 0.125 in assay [3]; 0.401 in assay [4]; 2.8 in assay [5]; 0.843 in assay [6]. The composite z-score in the assay on Sam68 (KHDRBS1) is 1.17; in assay [7], 0.885; in assay [8], 1.17; in assay [9], 2.49; in assay [10] it was 1.19; in assay [11], 1.02. In addition, the composite z-score in assay [12] is 0.039; in assay [13] it was 1.35; in [14], 0.988; in the assay on Lefty1, 0.368; in assay [16] it was 0.495. Moreover, the composite Z-score in assay [1] was 0.302 (inactive). The z-score in [15] is 1.1; in assay [17], -2.65 (inactive).
As for `C=CC(=C)[C@H]1Oc2ccccc2S(=O)(=O)N2CCC[C@@H]12`, the composite z-score was 0 with Albumin (Bos taurus); -0.0588 in assay [2]; -0.156 in [3]; -0.293 in assay [4]; -0.284 in assay [5]; -0.0098 in assay [6]. In addition, the composite z-score in the assay on Sam68 (KHDRBS1) is -0.973; in assay [7], 0.634; in assay [8], -0.285; in assay [9], -0.133; in assay [10], -0.492; in assay [11] it was -0.139. Moreover, the composite z-score in assay [12] is 0.224; in assay [13], 0.434; in [14], 0.0668; in the assay on Lefty1, 0.201; in assay [16], 0.023. Moreover, in assay [1], the composite Z-score was 0.0556 (inactive). For the same compound, the z-score in assay [15] is 0.16; in assay [17], -0.261 (inactive).
Consider `COc1ccc(CCNC(=O)[C@@]2(Sc3ccc(C)cc3)CC(=O)N(C3Cc4ccccc4C3)[C@@H]2c2ccc(CO)cc2I)cc1`, for which the composite z-score with Albumin (Bos taurus) was -0.101; in assay [2], 0.0425; in assay [3], -0.192; in [4], 0.729; in assay [5] it was 1.17; in [6], -0.286. The composite z-score with Sam68 (KHDRBS1) was 0.608; in assay [7], -0.235; in assay [8] it was -1.26; in [9], 1.13; in [10], 0.255; in assay [11], 0.235. In addition, the composite z-score was -0.716 in assay [12]; -0.816 in [13]; -0.944 in assay [14]; -1.04 in the assay on Lefty1; -0.176 in assay [16]. Also, the composite Z-score in assay [1] is -0.235 (inactive). Further, the z-score in assay [15] is 1.43; in [17], -0.704 (inactive).
As for `COCCOC(=O)N1C(=O)[C@@]2(c3cc(C#CCC(C(=O)OC)C(=O)OC)ccc31)[C@H](c1ccccc1OCCO)N1[C@H](c3ccccc3)[C@H](c3ccccc3)OC(=O)[C@H]1[C@@H]2C(=O)N1CCN(c2ncccn2)CC1`, the composite z-score in the assay with Albumin (Bos taurus) was 0.846; in assay [2], 0.225; in [3], -0.0249; in assay [4], 0.499; in [5], 1.66; in assay [6], 0.596. Besides, the composite z-score with Sam68 (KHDRBS1) was 1.31; in assay [7], 1.04; in assay [8], 1.12; in assay [9], 0.762; in [10], 1.12; in assay [11] it was 0.966. Moreover, the composite z-score in assay [12] was found to be 0.696; in [13] it was 1.38; in assay [14], 1.46; in the assay on Lefty1, 1.17; in [16], 0.63. The composite Z-score in assay [1] was 0.347 (inactive). The z-score in assay [15] was -0.895; in assay [17], 0.505 (inactive).

Values taken from PubChem BioAssay.
